From article PMC13494018
Values without a mark were called inactive. The rule behind the calls is not given here.

Target: VTCN1, Q7Z7D3
Sequence (Q7Z7D3 whole entry): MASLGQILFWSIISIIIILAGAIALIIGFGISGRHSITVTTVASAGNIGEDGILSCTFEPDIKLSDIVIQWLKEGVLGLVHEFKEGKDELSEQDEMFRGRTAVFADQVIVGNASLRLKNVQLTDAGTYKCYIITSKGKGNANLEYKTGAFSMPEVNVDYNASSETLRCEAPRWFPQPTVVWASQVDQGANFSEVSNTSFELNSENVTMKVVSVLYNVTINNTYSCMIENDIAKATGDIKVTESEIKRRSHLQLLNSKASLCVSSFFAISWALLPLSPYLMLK

Binder	binding in a display sort
d4r4_design_ppi_229_dldesign_0_cycle1_af2pred (protein) EKEEKKKEAKELAEEAKKLAEELAKAAEEDLEKAKELYKKAKEAAGKAIKLAKEAGDKETAKEASENNFKAHENYAEGKFK	not found
d4r4_design_ppi_240_dldesign_0_cycle0_af2pred (protein) MKEKQEKARAEARAEHVKEAIEKYYKEAAKGDKKEALKKTAEFAKEAAKKAKYPLTKEIALALAEEYAKKAA	not found
d4r4_design_ppi_251_dldesign_0_cycle1_af2pred (protein) DSDEKAKELLEEAEKYLEEGEKLMEEGKYEEAVLLYRRAQVAALSAELSATTEELKEKAKELLKKAEEKLKEAEEALKKAEEEKK	not found
d4r4_design_ppi_253_dldesign_0_cycle0_af2pred (protein) MEELREEARRRMREARERAGEAAATSPEAAREAAEEVRRIAEELRKRVDWQTGARAEAQAEQIVEALERAAKAMEA	not found
d4r4_design_ppi_253_dldesign_0_cycle1_af2pred (protein) MEEKKEEARRIVREAREEARKAAAESPEAALKAAEKVKERRKELEEKVDFKTAESASARFEQIIEALKIAAKKLAA	not found
d4r4_design_ppi_257_dldesign_0_cycle1_af2pred (protein) AEAKAAREAEFKALVEKAEAAADAAMAKATTIEEKKAILDLFNEAARHAKRGAANPETAAADLAAAKAKLAEIEAKAKA	not found
d4r4_design_ppi_265_dldesign_0_cycle1_af2pred (protein) SKEEEEAKKTKEEAEKRLKKALEEAKKLGEAEVDAVKQIVEAGKKAAAAAETPKEAAEALAKAAKTAESIIKTAKEAKKR	not found
d4r4_design_ppi_269_dldesign_0_cycle0_af2pred (protein) SVEEAKKKNLKIAEEAIKLAEEVAKELEKNEKYKEKAEEFKKKAKELKELKKKGEEDALDATLAGVYGKRLKKKAEEEKKKLEEE	not found
d4r4_design_ppi_269_dldesign_0_cycle1_af2pred (protein) DVEEAREKNLEIAKKAIEEARKVAKEAEKKPEYREKAKELRKEAEELEKLAEEGKKDPLMATLAGVQGRRLLEEARKLRKELEEE	not found
d4r4_design_ppi_299_dldesign_0_cycle0_af2pred (protein) KSELAKKAADETSKALSYIRAFAKYKPEKGKEIEDLLLDEEKMEEAAELAEKAAKEAETEEEKEIAKKAAEHIRKAKEYLEKLK	not found
d4r4_design_ppi_303_dldesign_0_cycle0_af2pred (protein) MAERAAIMEEARENAIKAYEYAVKLKKIDPELGKEYMKKIDKLMKEAVEAAKDAEKAKKKAEEIKKLAEEIEKIAKEK	not found
d4r4_design_ppi_338_dldesign_0_cycle1_af2pred (protein) SLNEEAKKEAEKLVEKAKKALKESPEAGEKAVKEMANKYHEYLELGVDKEVVERLRKEAKELKEEVKRKKKELEEEKLA	not found
d4r4_design_ppi_344_dldesign_0_cycle1_af2pred (protein) DPLTLAQEGLTEARYNAKDPEKALAILTATVAAGTAALAALAADPATAPLAAAGLATLARYGAKVGAEILANAKEKEA	not found
d4r4_design_ppi_349_dldesign_0_cycle0_af2pred (protein) SEKEKLLEKYKETLEELRKVRKELAKEKKNLDKETFTKIANELQDARNESAYYKQQGDYKKALEAAEKALEIAKEGLKKAKEAA	not found
d4r4_design_ppi_349_dldesign_0_cycle1_af2pred (protein) SEAAKYKAQYEATKKQLKETSAKLKEEKKNLSAETYKEYANKLQEARQKSTYYKAKGDYKNALAAMQEALDIAQQALAEAQKAK	not found
d4r4_design_ppi_356_dldesign_0_cycle1_af2pred (protein) DLEEKAKEGLKKMEEEGKKNPELGKKVKELLEKGKEDGLKGVVEAAKLLTKEAGEEIKPYAAAIVHYERLKK	not found
d4r4_design_ppi_373_dldesign_0_cycle0_af2pred (protein) AARAAAQKEAVALMAEAAEKAAEKAKKTSVAAEAFRAATKAAQAAASGEKWPEGEAAVEKLKKLDPEAGKIIAEAAAKAKAIMA	not found
d4r4_design_ppi_373_dldesign_0_cycle1_af2pred (protein) SEKEARIKEAVALMDKAAEEAAEKAKTTELANKAFRAATTAAKAAASGEDWPKGEAAVKELKKADPEAGKIIEEAAKQAAEIIA	not found
d4r4_design_ppi_394_dldesign_0_cycle1_af2pred (protein) MEIQKENDAEAGLERAKHAKEVAKKALENKPKLSLEEVAEILKKAAERAEKAAKTEEGKKLAKELKEEAKKVEAELKKAQ	not found

Binder	binding in a display sort
d4r4_design_ppi_396_dldesign_0_cycle0_af2pred (protein) AEAAAFAAAKAAAAKAFAEAYEAANALLASGKYKEEAEKGKKELKELAKKLKAAKTAEEAKKVAEEAKKLAEKLKKLLEEAE	not found
d4r4_design_ppi_410_dldesign_0_cycle0_af2pred (protein) AAAAAAAQKAEMDRTVAAAERQTAILEKRLKAAGLTALADKVKAALAALKAAAEAGDYEAAKKAAAALAKAAAEAREAVAEKEVKA	not found
d4r4_design_ppi_411_dldesign_0_cycle1_af2pred (protein) SAAEVAALEKAARAAIAAALAAAKAALADPSTLAEQKKAAEAALAAAREAAAAARWKDYEVGEALRKELAAAEKEVKATIAEAQKKKE	not found
d4r4_design_ppi_439_dldesign_0_cycle1_af2pred (protein) AEEEERERRVREAAEWLVEAPVRLANEAALRAGELAGDSDLALEIQALNNYNREEGARAALASPAREVVAEATEEVRRRREAERAAA	not found
d4r4_design_ppi_471_dldesign_0_cycle0_af2pred (protein) EEAEKVAKEAREVGKEAAEAGLKKTAAEAFAAANRVRAALAFKKANPEKGQPILEEEVKEAKEVIEKAKKEIAAKKAAA	not found
d4r4_design_ppi_471_dldesign_0_cycle1_af2pred (protein) EEAKKVAEEAKKVGKEAAKAGLEKLAAEAFEASYKVKAAYDFYKKNPEKGKEILEEEVKEAKKVIEKAKKEIKKAKAKA	not found
d4r4_design_ppi_481_dldesign_0_cycle1_af2pred (protein) MADEASAEIRLENAKDAAKIWIKKVEKIDPELAKEYAAKMKEAAKKPDKEGAKKAREIAKEVKKKAEELEKKAKEKEEEKKKEEEEK	not found
d4r4_design_ppi_486_dldesign_0_cycle0_af2pred (protein) MEETIERAKEAAREALEAAREAAKKNAADPEKVKKLAELAQKAQEARAEALAKPEKAEEALKRIEEYLKEAKEILE	not found
d4r4_design_ppi_486_dldesign_0_cycle1_af2pred (protein) MEEVVKKAEEAAKKAVEAAREAAKKNAADPEKVKYLAELAQEALEARAVALAKPELAEEELKKIEEKRKKAEEILA	not found
d4r4_design_ppi_490_dldesign_0_cycle0_af2pred (protein) AKTEEEAKKAATEASEAVADLRGYEQEAKIKGNEEAAKVAKEAIKEAAKLAKEAAASKDPKEALKLAKEALKVAKKAIEEVKKLLE	not found
d4r4_design_ppi_490_dldesign_0_cycle1_af2pred (protein) AEVEKEAKKAATEAREAVAELRGLAQEAKLKGVEEAKKVAEEAIKEASALLKEAAKEKDPEKALKLAKEAYKVAKEAIKKAKKLLE	not found
d4r4_design_ppi_491_dldesign_0_cycle1_af2pred (protein) SANKELADAIKEAAKEAQAAANAAKEAYADDPAKAKEFADKMEKKIDEAHNSDLETAKKIAEEAKKEKEKAKAALKKAKA	not found
d4r5_design_ppi_7_dldesign_0_cycle1_af2pred (protein) EESKELRIKAISLLSSAAFYAKTLGPEGKYFEKAAELALTDLEKAIEEAKKALKAAEKLDKELAKRVEKAIEYLKKALE	not found
d4r5_design_ppi_19_dldesign_0_cycle0_af2pred (protein) MEEKLKEAAKKVQEAYQLAAENKEKREELRELAKKARESLKEAEKAYKEGKEEEAEKYLEKSFEYNKEAEELYKKTKKEKEEKEKK	not found
d4r5_design_ppi_20_dldesign_0_cycle1_af2pred (protein) MNLEELKKKVKEYTKELGKKAGVSEEEIKELAELAAEAASLSSDTTKEVLEDYAKESSEKVAKVAKETAEYAIEIKKKAR	not found
d4r5_design_ppi_25_dldesign_0_cycle0_af2pred (protein) EKEEALKKAANIIQKMREEGTAGINEAKVSGSKEIAKEAIKKAEELAKKALEEASKATPEDYEKAKEKVKRILERLKKEAEKVIKE	not found
d4r5_design_ppi_25_dldesign_0_cycle1_af2pred (protein) EEKEAVKKAAKIIQEMREKGLELIHEAKIKGSKEIAEEGIKKAEELGKKALEAAEKASPEERKKVEEKVEKTLKRIKEEAEKVIKE	not found
d4r5_design_ppi_34_dldesign_0_cycle0_af2pred (protein) EEEKKEAAKKAAELIERAIEAAKTEGKEYGIIYMEAAVEAAKKVGLGEKAKEALKALEKDEEEGIKLAKELREEFEKLI	not found
d4r5_design_ppi_34_dldesign_0_cycle1_af2pred (protein) EEEKLKAAEAAARNLKLAIEAAKTEGKEYGILYMESAVQAGEIVGLGEKVKETKEALEKNPEEGIKLAEELKKEFEAIV	not found
